This note sets out measurements from PubChem BioAssay AID652015 (National Center for Advancing Translational Sciences (NCATS), 2013).

The structures appear in SMILES notation. Inconclusive results are not listed. A call without a number means that no potency is given here. Active and inactive are the calls of the source. The call rests on the fitted dose curve; in most records, active means well fitted inhibition curve with a large enough effect; inconclusive means small, poorly fitted or top-dose-only effect; inactive means no such curve, though single readings can be large or run the other way.
Potency means the concentration at half of the fitted maximal effect.

Chain of Coelenterazine h 2-monooxygenase (Renilla reniformis) (P27652 whole entry, looked up): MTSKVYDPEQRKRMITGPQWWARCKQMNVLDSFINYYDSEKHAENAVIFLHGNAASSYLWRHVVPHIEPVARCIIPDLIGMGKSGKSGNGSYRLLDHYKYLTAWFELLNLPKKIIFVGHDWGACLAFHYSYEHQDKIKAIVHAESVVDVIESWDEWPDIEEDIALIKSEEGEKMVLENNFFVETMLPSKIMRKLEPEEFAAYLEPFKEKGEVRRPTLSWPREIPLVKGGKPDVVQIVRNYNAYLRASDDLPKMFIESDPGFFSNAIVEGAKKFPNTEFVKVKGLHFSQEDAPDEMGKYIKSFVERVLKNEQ

The assay has as its target Coelenterazine h 2-monooxygenase (Renilla reniformis) (UniProt P27652). The assay is described as follows: qHTS Assay for Inhibitors of Sea Pansy Luciferase from the GSK Published Protein Kinase Inhibitor Set. The following applies: purified Renilla luciferase, luminescence; series mostly up to 57.5 µM. The source says:
FLuc (firefly luciferase) is the prototypical bioluminescent reporter gene from Photinus pyralis.[1] The enzyme catalyzes the oxidation luciferin via luciferin-AMP to produce light. FLuc is used in cell-based reporter gene-based assays for screening small molecule chemical libraries. However, small molecule luciferase inhibitors present in most large chemical libraries are often enriched in the output of high throughput screens using this reporter sometimes complicating interpretation and candidate selection.
RLuc is a bioluminescent reporter gene luciferase from Renilla reniformis, also known as the sea pansy. RLuc uses the luciferin substrate coelenterazine. RLuc is often used in combination with the nonhomologous luciferase FLuc (firefly luciferease) as a trasfection or pathway normalization control. Recently, non-homologous reporters have been described for high throughput screening 'coincidence' reporter gene strategies.
1. Fan F, Wood KV (2007) Bioluminescent assays for high-throughput screening. Assay Drug Dev Technol 5: 127-136.
2. Thorne N, Inglese J, Auld DS (2010) Illuminating insights into firefly luciferase and other bioluminescent reporters used in chemical biology. Chem Biol 17: 646-657.
3. […] Chem Biol 19: 1060-1072.
4. Michelini E, Cevenini L, Mezzanotte L, Coppa A, Roda A (2010) Cell-based assays: fuelling drug discovery. Anal Bioanal Chem 398: 227-238.
5. Cheng KC, Inglese J (2012) A coincidence reporter-gene system for high-throughput screening. Nat Methods 9: 937.
Biochemical renilla luciferase enzyme assay
NCGC Assay Protocol Summary:
Reagents: 50mM Tris acetate, pH 7.5; 100uM NaCl; 5uM Coelenterazine H (Promega #S2011); 0.01% Tween-20; 0.05% BSA; 1nM R. reniformis luciferase (Nanolight Technologies #314)
Control compounds used were a known renilla luciferase inhibitor BTS (Tocris Biosciences #1870) and DMSO.
Three microliters containing renilla luciferase substrate in buffer (final concentrations: 50mM Tris acetate, pH 7.5, 100uM NaCl, 0.01% Tween-20, 0.05% BSA, 5uM coelenterazine h) are dispensed into each well of a Greiner white, solid-bottom 1536-well format plate using a flying reagent dispenser (FRD). These assay plates were then treated with 23nL of compound or DMSO using a Kalypsys pin tool, which allows for delivery of a 7-point interplate titration of each compound to the assay plate (quantitative HTS), with final compound concentrations ranging from approximately 60uM to 300pM. One microliter of renilla luciferase in 50mM Tris-acetate buffer was then delivered by FRD to each well for a final enzyme concentration of 1nM. Luciferase activity was then measured using an Envision plate reader (PerkinElmer), with an average incubation time of 2 min.
For orientation: In qHTS, concentration-response curves come from the screen itself.
Take `O=C1NC(=O)C(c2ccccc2)=C1Nc1ccccc1`: the Potency entry is “inactive”.

Turning to `COc1cc(Nc2ncc(-c3ccccc3)o2)cc(OC)c1`, the Potency entry was “inactive”.

For `CC(=Nc1ccc(S(N)(=O)=O)cc1)c1c(O)[nH]c2ccccc12`, the Potency entry is “inactive”.

As to `COc1ccc(-c2cc(-c3cn[nH]c3-c3ccccn3)ccn2)cc1`, the Potency result is “inactive”.

With `CC1=C(C(=O)Nc2ccc3[nH]ncc3c2)C(c2ccc(Cl)c(Cl)c2)CC(=O)N1` (stereo not given), the Potency entry was “inactive”.

Take `CS(=O)(=O)Nc1cccc(-c2ccc3c(NC(=O)C4CC4)n[nH]c3c2)c1`: the Potency entry was “inactive”.

`N#Cc1ccc2c(-c3ccnc(NC4CC4)n3)c(-c3ccc(F)cc3)nn2c1`: the Potency entry was “inactive”.

Take `Cc1cc(O)cc(C)c1C=Cc1cncc(C(N)=O)c1`: the Potency result is “inactive”.

Turning to `CCn1c(-c2nonc2N)nc2c(C#CC(C)(C)O)ncc(OC3CCNCC3)c21`, the Potency entry is “inactive”.

In the case of `CC1=C(C(=O)Nc2ccc3n[nH]c(C)c3c2)C(c2ccc(C(F)(F)F)cc2)CC(=O)N1` (stereo not given), the Potency entry was “inactive”.

For the compound `CNC(=O)c1cncc(C=Cc2ccccc2Cl)c1`, the Potency result is “inactive”.

For the compound `O=C1NC(=O)C(c2ccc(Cl)cc2)=C1Nc1ccc(Cl)c(C(=O)O)c1`, the Potency result was “inactive”.

On to `CCn1c(-c2nonc2N)nc2c(C#CC(C)(C)O)ncc(OCC3CCNCC3)c21`, for which the Potency entry is “inactive”.

In the case of `CCOc1ccc2c(-c3ccnc(Nc4cccc(C(F)(F)F)c4)n3)cnn2n1`, the Potency result is “inactive”.

With `O=S(=O)(CCOCc1ccc(-c2ccc3ncnc(Nc4ccc(OCc5cccc(F)c5)c(Cl)c4)c3c2)o1)c1ccccc1`, the Potency entry was “inactive”.

`Nc1nonc1-c1nc2cnccc2n1C1CC1`: the Potency result was “inactive”.

On to `Fc1ccc(-c2ncn(C3CCNCC3)c2-c2ccnc(Oc3ccc(Cl)cc3)n2)cc1`, for which the Potency entry is “inactive”.

Consider `COc1cc(Nc2ncc3c(C)nc(-c4cccc(Oc5ccccc5)c4)n3n2)cc(OC)c1OC`, for which the Potency result is “inactive”.

Turning to `OCCCNc1nccc(-c2c(-c3ccc(F)cc3)nn3cc(C(F)(F)F)ccc23)n1`, the Potency result is “inactive”.

Take `CNC(=O)c1cncc(C=Cc2ccccc2C)c1`: the Potency result was “inactive”.

Consider `CS(=O)(=O)CCNCc1cc(-c2cc3c(Nc4ccc(OCc5cccc(F)c5)c(Cl)c4)ncnc3s2)cs1`, for which the Potency entry was “inactive”.

Regarding `Cc1ccc2[nH]c(O)c(N=Nc3ccc(S(N)(=O)=O)cc3)c2c1`, the Potency result is “inactive”.

On to `COc1cc2ncn(-c3cc(OCCc4ccccc4)c(C(N)=O)s3)c2cc1OC`, for which the Potency entry is “inactive”.

Take `COc1cccc(-n2nc(C)c3c(NN=C(C)c4ccncc4)ncnc32)c1`: the Potency result is “inactive”.

In the case of `NC(=O)c1cc(-c2ccc(F)cc2)cc(-c2ccncc2)c1N`, the Potency entry is “inactive”.

Consider `O=C(Nc1n[nH]c2nc(-c3ccc(O)cc3)c(Br)cc12)C1CC1`, for which the Potency entry was “inactive”.

In the case of `CC1=C(C(=O)Nc2cc(Cl)c3[nH]ncc3c2)C(c2ccc(C(F)(F)F)cc2)CC(=O)N1` (stereo not given), the Potency entry was “inactive”.

As to `NC(=O)c1sc(-n2cnc3ccc(C(F)(F)F)cc32)cc1OCc1ccccc1Br`, the Potency entry was “inactive”.

On to `N#Cc1c(NC(=O)c2ccccc2F)sc2c1CCCC2`, for which the Potency result is “inactive”.

Consider `CS(=O)(=O)CCNCc1ccc(-c2ccc3ncnc(Nc4ccc(OCc5cccc(F)c5)c(C(F)(F)F)c4)c3c2)o1`, for which the Potency result was “inactive”.

For `COc1cc2c(cc1Nc1nc(Nc3ccsc3C(N)=O)c3cc[nH]c3n1)N(C(=O)CN(C)C)CCC2(C)C`, the Potency entry was “inactive”.

As to `CCn1c(-c2nonc2N)nc2cnc(Oc3cccc(NC(=O)c4ccc(N(C)C)cc4)c3)cc21`, the Potency result is “inactive”.

With `NS(=O)(=O)c1ccc(Nc2cc(-c3cccc(O)c3)[nH]n2)cc1`, the Potency entry is “inactive”.

As for `Cc1c2ccc(N(C)c3ccnc(Nc4cccc(S(N)(=O)=O)c4)n3)cc2nn1C`, the Potency is 18.3 µM (active).

As to `CS(=O)(=O)CCNCc1nc(-c2ccc3ncnc(Nc4ccc(OCc5cccc(C(F)(F)F)c5)cc4)c3c2)cs1`, the Potency entry is “inactive”.

As for `Cc1ccc(C(=O)NC2CCC2)cc1-c1ccc(C(=O)NCC2CC2)cc1`, the Potency entry is “inactive”.

In the case of `COc1cccc(C=NNc2ncnc3c2cnn3-c2cccc(OC)c2)c1`, the Potency entry was “inactive”.

As for `CS(=O)(=O)CCNCc1ccc(-c2ccc3ncnc(Nc4ccc(OCc5ccccc5)cc4)c3c2)o1`, the Potency result is “inactive”.

Regarding `COc1cc(C=NNc2ncnc3[nH]ncc23)ccc1O`, the Potency entry is “inactive”.

For the compound `COc1cccc(-n2ncc3c(NN=Cc4ccncc4)ncnc32)c1`, the Potency entry was “inactive”.
